Results reported in PubChem BioAssay (NCATS).
Inconclusive results are not listed. Values without a mark were called inactive. Calls of active or inactive are those of the source. The call rests on the fitted dose curve; in most records, active means well fitted curve in the direction sought with a large enough effect in the repeat runs; inconclusive means weak or mixed curves; inactive means no such curve, though single readings can be large; an effect the other way counts as inactive or inconclusive.

Tests used:
[1] = target: Cytochrome P450 2D6 (Homo sapiens) (UniProt P10635); assay: Cytochrome P450 family 2 subfamily D member 6 (CYP2D6) small molecule antagonists: luciferase biochemical (cell-free) qHTS assay (AID 1645840)
In short: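 P450-Glo luminescent screen: recombinant CYP2D6 enzyme–proluciferin substrate mix preincubated with compound 10 min at room temperature, then NADPH regeneration added for 1 h at room temperature. Detection reagent added for 20 min; luciferin light read as relative luminescence units.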

[2] = target: Cytochrome P450 2C9 (Homo sapiens) (UniProt P11712); assay: Cytochrome P450 family 2 subfamily C member 9 (CYP2C9) small molecule antagonists: luciferase biochemical (cell-free) qHTS assay (AID 1645842)
In short: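 Luminescence, after 20 min with luciferin detection reagent, reflected CYP2C9 turnover during a 1 h NADPH-driven reaction at 37C. Enzyme-substrate mix contained 0.4% bovine serum albumin and was preincubated with compound 10 min at room temperature.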
Further: nearly all actives have a fitted effect of over 55% in size.
Potency means the concentration at half of the fitted maximal effect.

Cytochrome P450 2C9 (Homo sapiens), sequence (P11712 whole entry, looked up): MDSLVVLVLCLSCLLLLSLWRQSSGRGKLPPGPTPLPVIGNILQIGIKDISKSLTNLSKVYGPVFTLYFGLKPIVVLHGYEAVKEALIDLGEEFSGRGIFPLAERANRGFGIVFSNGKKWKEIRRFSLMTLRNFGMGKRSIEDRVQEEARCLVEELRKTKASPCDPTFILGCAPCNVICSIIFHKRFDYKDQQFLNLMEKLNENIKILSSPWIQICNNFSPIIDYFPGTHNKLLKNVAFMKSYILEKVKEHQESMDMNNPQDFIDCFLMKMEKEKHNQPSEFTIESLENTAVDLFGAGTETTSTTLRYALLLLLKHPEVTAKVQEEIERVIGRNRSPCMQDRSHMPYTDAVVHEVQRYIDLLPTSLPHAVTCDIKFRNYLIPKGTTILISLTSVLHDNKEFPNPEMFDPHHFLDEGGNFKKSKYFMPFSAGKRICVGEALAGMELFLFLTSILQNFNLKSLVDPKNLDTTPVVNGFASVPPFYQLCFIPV
Cytochrome P450 2D6 (Homo sapiens), sequence (P10635 whole entry, looked up): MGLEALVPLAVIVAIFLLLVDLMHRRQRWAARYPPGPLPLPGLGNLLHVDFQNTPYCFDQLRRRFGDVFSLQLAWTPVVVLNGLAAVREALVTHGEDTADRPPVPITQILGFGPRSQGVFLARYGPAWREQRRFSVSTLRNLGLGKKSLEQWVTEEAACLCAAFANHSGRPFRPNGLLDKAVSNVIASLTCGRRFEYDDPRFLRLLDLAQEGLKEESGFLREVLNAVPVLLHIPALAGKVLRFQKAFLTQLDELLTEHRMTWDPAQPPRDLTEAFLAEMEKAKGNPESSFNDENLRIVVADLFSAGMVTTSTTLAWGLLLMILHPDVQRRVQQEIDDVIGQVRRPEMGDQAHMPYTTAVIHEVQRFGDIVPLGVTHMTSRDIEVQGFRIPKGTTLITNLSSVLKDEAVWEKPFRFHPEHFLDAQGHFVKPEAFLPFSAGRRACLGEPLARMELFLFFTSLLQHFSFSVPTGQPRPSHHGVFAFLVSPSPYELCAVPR

SMILES | Potency [1] | Potency [2]
CC1=CC(O)=NS(=O)(=O)O1 | inactive | inactive
Cc1ccccc1-n1c(SCc2ccc(Cl)cc2)nc2[nH]ncc2c1=O | 21.3 µM (active) | 2.39 µM (active)
CCOC(=O)c1cnc2ccc(OC)cc2c1NCCc1ccc(OC)c(OC)c1 | 2.39 µM (active) | 0.849 µM (active)
CCc1ccc(S(=O)(=O)NCc2ccc3c(c2)CCN3C(=O)c2ccc(C)cc2)cc1 | 5.35 µM (active) | 0.674 µM (active)
Cc1ccc(NC(=O)Cn2cc(C(=O)c3ccco3)c3ccccc32)c(C)c1 | 6.74 µM (active) | 0.849 µM (active)
CCCCCCCCCCCCCCCCNc1ccc(C(=O)O)cc1 | inactive | inactive
CC(C)c1ccc(Nc2c(-c3ccccn3)nc3ccccn23)cc1 | 26.8 µM (active) | 1.2 µM (active)
Cc1cncn1CCc1nc2c3ccccc3nc(SCC(=O)Nc3cccc(Cl)c3)n2n1 | 0.674 µM (active) | 0.425 µM (active)
O=C(Cn1c(=O)n(Cc2ccco2)c(=O)c2oc3ccccc3c21)Nc1ccccc1 | 0.756 µM (active) | 4.77 µM (active)
CCc1ccc(OCCn2c(C3CC(=O)N(Cc4ccc(F)cc4)C3)nc3ccccc32)cc1 (stereo unspecified) | 3.01 µM (active) | inactive
Cc1cccc(C)c1NC(=O)Cn1cc(C(=O)c2ccco2)c2ccccc21 | 9.52 µM (active) | 3.79 µM (active)
COc1cc(C(=O)NC(c2ccc(Cl)cc2)c2cc(Cl)c3cccnc3c2O)cc(OC)c1OC (stereo unspecified) | inactive | 10.7 µM (active)
CCOc1ccccc1NC(=O)Cn1c(=O)n(CCC(=O)NCc2ccc3c(c2)OCO3)c(=O)c2ccccc21 | 0.425 µM (active) | 0.601 µM (active)
COc1ccc(C(=O)Oc2ccc(C(c3c(C)[nH][nH]c3=O)c3c(C)[nH][nH]c3=O)cc2OC)cc1 | inactive | 3.38 µM (active)
CCOc1ccc(CNC(=O)Cn2c(=O)c3cccn3c3ccc(F)cc32)cc1OC | inactive | inactive
Cc1ccc(C2=Nc3ccccc3N(CC(=O)Nc3ccccc3F)C(=O)C2)cc1C | 2.39 µM (active) | inactive
COc1ccccc1C(=O)Oc1ccc(C(c2c(C)[nH][nH]c2=O)c2c(C)[nH][nH]c2=O)cc1 | inactive | 10.7 µM (active)
CCC(=O)N1CCc2cc(S(=O)(=O)NC(Cc3ccccc3)C(=O)NCc3cccc(OC)c3)ccc21 (stereo unspecified) | 12 µM (active) | 12 µM (active)
COc1ccc(-c2noc(CCCC(=O)Nc3cccc(Cl)c3C)n2)cc1 | inactive | 3.79 µM (active)
Cc1cccn2c(=O)c3cc(C#N)c(=O)n(-c4nnc(SCc5ccc(Cl)cc5)s4)c3nc12 | inactive | 6.01 µM (active)
CCN(CC)S(=O)(=O)c1ccc2c(c1)nc(CN(C)C(=O)Nc1cccc(Cl)c1)n2C | 26.8 µM (active) | 0.849 µM (active)
COc1ccc(NC(=O)C2CCCN(c3nnc(C)c4c(C)n(-c5ccccc5)nc34)C2)cc1Cl (stereo unspecified) | 16.9 µM (active) | 5.35 µM (active)
COC(=O)Cc1ccc(NC(=O)C2=C(C)NC(Nc3nc4ccccc4o3)=NC2c2ccccc2Cl)cc1 (stereo unspecified) | inactive | 0.756 µM (active)
CCC(Sc1nc2ccccc2c2nc(CCn3cncc3C)nn12)C(=O)Nc1cccc(OC)c1 (stereo unspecified) | 12 µM (active) | 1.9 µM (active)
CC(C)OCc1cc(CN2CCN(c3cccc(C(F)(F)F)c3)CC2)c(O)c2ncccc12 | inactive | 12 µM (active)

SMILES | Potency [1] | Potency [2]
CCc1cccc(CC)c1-n1c(CC(C)C)c(C(=O)N2CCNCC2)cc(-c2nc(-c3ccc(Cl)cc3)cs2)c1=O | 9.52 µM (active) | 10.7 µM (active)
Cc1ccc(S(=O)(=O)NC2CCC(C(C)(C)C)CC2)cc1 (stereo unspecified) | inactive | 2.68 µM (active)
COc1ccc(NC(=O)Cn2ccn(-c3ccc(C)c(C)c3)c(=O)c2=O)cc1Cl | inactive | inactive
CC1(C)C(/C=C/C=C/C=C/C=C2/N(CCCCS(=O)(=O)O)c3ccc4ccccc4c3C2(C)C)=[N+](CCCCS(=O)(=O)[O-])c2ccc3ccccc3c21 | 26.8 µM (active) | 13.5 µM (active)
Cc1ccc(Cn2c(CN3CCC(C(=O)NCCc4ccccc4)CC3)cc3ccccc32)cc1 | 0.0477 µM (active) | 2.13 µM (active)
CCOCCCNC(=O)C(=O)Nc1c2c(nn1-c1ccc(OC)cc1)CSC2 | inactive | 10.7 µM (active)
COc1ccc(-n2ccn(CC(=O)Nc3ccc(C)c(C)c3)c(=O)c2=O)cc1OC | inactive | inactive
COc1ccc2c(CNCCc3ccccc3OC)c(C(=O)O)n(Cc3ccc(F)cc3Cl)c2c1 | 12 µM (active) | 12 µM (active)
COc1ccc(CNC(=O)C(=O)Nc2c3c(nn2-c2ccccc2)CSC3)cc1 | inactive | 3.38 µM (active)
COc1ccc(NC(=O)C2=C(C)Nc3nc(SCc4ccccc4C)nn3C2c2cc(OC)c(O)c(OC)c2)cc1 (stereo unspecified) | inactive | inactive
O=C(O)C1CSC(C(=O)O)N1 (stereo unspecified) | inactive | inactive
C=CCNCCCCCC[N+](C)(C)C | inactive | inactive
COc1ccc(C(=O)Nc2nc3ccccc3n2CCOc2ccc(Cl)cc2)cc1 | inactive | 26.8 µM (active)
CC1=C(C(=O)Nc2cccc(CN)c2)C(c2ccccc2Cl)N=C(Nc2nc3ccccc3o2)N1 (stereo unspecified) | 3.38 µM (active) | 5.35 µM (active)
COc1ccc(NC(=O)CSc2nc(-c3cccs3)cc(C(F)(F)F)n2)cc1OC | inactive | inactive
Cc1cccc(Cn2c(SCc3ccc(C(=O)N4CCC(C)CC4)cc3)nc3ccncc32)c1 | 4.77 µM (active) | 4.77 µM (active)
CC1(C#N)CCN(c2c(C(=O)N3CCN(S(C)(=O)=O)CC3)cnc3ccc(F)cc23)CC1 | inactive | inactive
COc1ccc(CCNc2nc(SCc3cccc(F)c3)nc3ccccc23)cc1OC | 0.301 µM (active) | 0.756 µM (active)
Cc1nc2c3ccccc3nc(NNC(=O)CCC(=O)N3CCN(c4ccc(F)cc4)CC3)n2n1 | inactive | 3.79 µM (active)
CCc1ccc(-n2c(SCc3ccccc3Cl)nc3[nH]ncc3c2=O)cc1 | 15.1 µM (active) | 23.9 µM (active)
O=c1c2c(on1Cc1ccccc1)CCNCC2 | inactive | 10.7 µM (active)
Cc1ccn2c(Nc3ccccc3C)c(-c3ccccn3)nc2c1 | 19 µM (active) | 0.952 µM (active)
Cc1ccc(Cn2c(SCC(=O)NCc3ccccc3)nc3ccsc3c2=O)cc1 | 6.01 µM (active) | 6.74 µM (active)
COc1ccc(C(=O)Oc2ccc(C(c3c(C)[nH][nH]c3=O)c3c(C)[nH][nH]c3=O)cc2)cc1 | inactive | 10.7 µM (active)
Cc1ccc(-n2ncc3c(NCCCn4ccnc4)ncnc32)cc1Cl | 3.79 µM (active) | 0.601 µM (active)

SMILES | Potency [1] | Potency [2]
Cc1ccc(CNC(=O)C(C)n2nc(C)c3sc4ccccc4c3c2=O)cc1 (stereo unspecified) | 13.5 µM (active) | 2.39 µM (active)
Cc1cc(-n2c(SCc3ccccc3F)nc3[nH]ncc3c2=O)ccc1Cl | 19 µM (active) | 23.9 µM (active)
CN(C)S(=O)(=O)n1cc(/C=C(\NC(=O)c2ccccc2)C(=O)NCCCn2ccnc2)c2ccccc21 | 0.0535 µM (active) | 0.213 µM (active)
CN1C(=O)NC(Cc2c[nH]c3c(Cl)cccc23)C1=O (stereo unspecified) | inactive | 13.5 µM (active)
Cc1nnc(N2CCC(C(=O)NCCc3ccccc3Cl)CC2)c2nn(-c3ccccc3)c(C)c12 | 2.13 µM (active) | 1.9 µM (active)
Cc1ccc(C)c(N2CCN(C(=O)C3CCN(S(=O)(=O)c4ccc5[nH]c(=O)oc5c4)CC3)CC2)c1 | inactive | 2.13 µM (active)
COc1ccc(NC(=O)CSc2oc(-c3cccs3)nc2S(=O)(=O)c2ccc(Br)cc2)c(OC)c1 | inactive | 0.477 µM (active)
CNS(=O)(=O)c1ccc(Cc2c(-c3cccc(-c4ccccc4)c3)[nH]n(-c3nc(C(=O)O)cs3)c2=O)cc1 | 26.8 µM (active) | 21.3 µM (active)
Cc1ccc(C2=CC(c3ccccc3F)n3c(nc4ccccc43)N2)cc1C (stereo unspecified) | 10.7 µM (active) | 6.01 µM (active)
COc1cccc(CNCc2cccn2-c2nnc(N3CCN(c4ccccc4)CC3)s2)c1 | 3.38 µM (active) | 9.52 µM (active)
Cc1cccc(NC(c2ccccc2F)c2ccc3ccc(C)nc3c2O)n1 (stereo unspecified) | inactive | 6.01 µM (active)
Cc1ccc(S(=O)(=O)N[C@@H]2CCCC[C@H]2O)cc1 | inactive | inactive
Cc1oc(-c2ccccc2F)nc1Cn1c(SCc2ccccc2F)nc2ccncc21 | 12 µM (active) | 9.52 µM (active)
Cc1ccc(Cn2ccnc2SCC(=O)Nc2nc3ccccc3s2)cc1 | 10.7 µM (active) | 8.49 µM (active)
O=c1cc2nc(-c3cccs3)nc(SCCOc3ccc(Cl)cc3)n2[nH]1 | inactive | 19 µM (active)
COc1cccc(-c2oc3ccc(C)cc3c(=O)c2O)c1 | 7.56 µM (active) | 7.56 µM (active)
Cc1ccc([S+](=O)([O-])NC2(c3ccccc3)CCCCC2)cc1 | inactive | 2.68 µM (active)
CC1=C(C(=O)NCc2cncn2C)C(c2ccccc2Cl)N=C(Nc2nc3ccccc3o2)N1 (stereo unspecified) | 9.52 µM (active) | 7.56 µM (active)
Cc1ccc(C(=O)c2cn(CC(=O)Nc3ccc4c(c3)OCCO4)c3nc(C)ccc3c2=O)cc1 | inactive | 9.52 µM (active)
COC(=O)c1cc(S(C)(=O)=O)ccc1OC | inactive | inactive
CCOC(=O)c1cc(S(=O)(=O)N2CCN(c3cc(Cl)ccc3C)CC2)[nH]n1 | 26.8 µM (active) | 1.2 µM (active)
COC(=O)c1ccc(C2C=C(c3ccc(Cl)cc3)Nc3nc4ccccc4n32)cc1 (stereo unspecified) | 3.38 µM (active) | 2.68 µM (active)
COc1ccc(-c2n[nH]c3c2cnc2cc(OC)c(OC)cc23)cc1 | inactive | inactive
